Measured values taken from PubChem BioAssay AID624354 (Sanford-Burnham Center for Chemical Genomics, 2012).
The campaign covered roughly 360,000 compounds. About 3,800 (1.1%) were called active. What follows is part of a selection rich in actives, with near analogues and random picks from the rest. A number with no mark means an inactive call.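 The calls were made as follows: active = compounds causing at least 50% loss of cell viability in the single-dose screen, relative to plate controls; inactive = the rest.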

Assay: viability loss with TRAIL in NB7+C8 cells, primary screen, TRAIL sensitizer project, cell-based, ATPlite luminescence (AID 624354)
Details: at 10 µM, hits give high values

Structure (SMILES)	inhibition (viability loss, TRAIL sensitization)
CN(C)S(=O)(=O)c1ccc(N2CCCC2=O)c([N+](=O)[O-])c1	4.63%
Cc1nc2cc(S(=O)(=O)C(F)(F)F)ccc2s1	15.9%
C#Cc1cc(N2CCN(C(=O)c3ccoc3)CC2)n2nc(-c3cccc(Cl)c3)cc2n1	91.7% (active)
CCC(CC)c1nnc(NS(=O)(=O)Cc2ccccc2)s1	-5.15%
Cc1nc(C(F)(F)F)ccc1C(=O)N1CCC1(C)C(=O)NS(=O)(=O)c1ccccc1 (centres undefined)	-0.681%
Nc1ccccc1-c1nc2ccncc2[nH]1	12.6%
O=C(CN1CCN(S(=O)(=O)c2ccc(Cl)s2)CC1)NCc1ccc(Cl)cc1	15.3%
CCc1ccc(CNC(=O)C2CC(=O)N(CCc3ccc(C)cc3)C2)cc1 (centres undefined)	8.62%
O=C(Nc1ccn(Cc2ccccc2)n1)c1n[nH]c([N+](=O)[O-])c1Cl	62.6% (active)
O=C(NCC(O)c1nc2ccccc2[nH]1)c1ccc(Br)cc1 (centres undefined)	-0.934%
O=C(Cn1c2[n+](c3ccc(C(F)(F)F)cc31)CCCCC2)Nc1c(F)cccc1F	3.77%
CC[C@H](C)[C@@H](C(=O)N1CCNCC1)n1cc([C@@H](N)Cc2ccc(O)cc2)nn1	-6.33%
COc1ccc(CC(N)c2csc(NC(=O)NC(c3ccccc3)c3ccccc3)n2)cc1 (centres undefined)	44.6%
O=C(NCc1ccccc1)C(c1ccc(F)cc1)N1CCN(C(=O)C2CCCO2)CC1 (centres undefined)	3.33%
CS(=O)(=O)N(CC(=O)N1CCN(c2ccc(F)cc2)CC1)C1CCCCC1	-11.1%
COc1ccc2sc(-c3ccc(S(C)(=O)=O)cc3)c(C#Cc3cncn3C)c2c1	54.7% (active)
COC(=O)c1cc(S(=O)(=O)N2CCN(c3cc(C)ccc3C)CC2)c[nH]1	-3.18%
O=C(COc1ccc2c(C(F)(F)F)cc(=O)oc2c1)Nc1ccc2c(c1)OCCO2	-2.58%
CCCc1nn2c(=O)cc(CSCC(=O)Nc3cccc(C)c3)nc2s1	-0.888%
CNC(=O)n1ccc(C(=O)N2CCCCC2)n1	-8.01%
Cc1ccc(-c2ccc(CN3C(C(C)C)C(=O)N(Cc4cn(CCC5OCCO5)nn4)CCS3(=O)=O)cc2)cc1 (centres undefined)	-2.12%
C=CCn1c(C)cc(C(=O)CN2C(=O)c3ccccc3C2=O)c1C	52% (active)
CCCN1C(=O)C(NC(C)=O)c2cc(OC)ccc21 (centres undefined)	-4.35%
COC(=O)[C@@]12C[C@@H](CC(=O)N3CCCCC3)C(=O)N(Cc3ccc4c(c3)OCO4)C1=CCC(C)(C)C2	-12.6%
COc1ccc(C(=O)Nc2ccc(-n3nncc3C(C)(C)C)cc2)cc1	-20.3%
O=C(O)c1cc(S(=O)(=O)N(Cc2ccccc2)c2ccccc2)ccc1Cl	-9.38%
CCOc1cc(N2CCOCC2)c(OCC)cc1NC(=O)C1=NN(c2cccc(C)c2)C(=O)CC1	3.1%
CCOc1ccc2nc(N(CCCN(C)C)C(=O)c3ccc(C(=O)c4ccccc4)cc3)sc2c1	84.6% (active)
CS(=O)(=O)c1ccc2c(c1)SC1=NC(=O)/C(=C/c3ccco3)C(=N)N12	11.3%
